# Source: PubChem BioAssay (National Center for Advancing Translational Sciences (NCATS))
# VACV Venus inh: qHTS for Stage-Specific Inhibitors of Vaccinia Orthopoxvirus: Venus Reporter Primary qHTS; Vaccinia virus Venus reporter expression, fluorescence; Potency, µM (series often up to 36.5 µM), without a hit: top-dose activity change, negative = inhibition, usual class: inhibitors; hit rate 0.46% among 330,000; AID 720580, 2013; calls by dose curve; tested in A549 cells; note: potency is the fitted concentration of half-maximal effect; nearly all actives have a fitted effect of over 30% in size
# FMDV antiviral: High Throughput Screening for Foot and Mouth Disease Virus Antivirals; FMDV antiviral cell-based qHTS; Potency, µM (titrated, usually from 57.9 µM), for inactives: top-dose activity change, negative = inhibition, most hits filed as inhibitors; hit rate 1.2% among 410,000; AID 1159524, 2015; calls by dose curve; tested in HEK293T cells; note: read-out not given here; potency is the fitted concentration of half-maximal effect; nearly all actives have a fitted effect of over 45% in size
# HCMV inh: qHTS Assay for inhibitors of the human cytomegalovirus (HCMV); HFF cells, HCMV-luciferase reporter, 72 h; stronger effect = lower value; activity change, negative = inhibition, % at 57.5 µM; hit rate 4.5% among 410,000; AID 1259415, 2018; in the data active = activity change below about -60%; inconclusive = no clear call, values can overlap the other calls; inactive = above about -39%
#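 Two-dose cell screen: HFF monolayers treated with compounds and infected with luciferase-expressing HCMV at 1 PFU/cell, 72 h at 37C, then lysed for luciferase measurement.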
# HCV inh: qHTS Assay for Inhibitors of Hepatitis C Virus (HCV). Potency, µM (top dose mostly 41.8 µM), without a hit: top-dose activity change, negative = inhibition, actives largely listed as inhibitors. Huh7.5.1 HCVcc-Cre infection, luciferase reporter, 44 h. hit rate 3.4% among 340,000; active = well fitted inhibition curve with a large enough effect; inconclusive = small, poorly fitted or top-dose-only effect, or another doubt; inactive = no such curve, though single readings can be large or run the other way; note: potency is the fitted concentration of half-maximal effect
#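 Infectious HCVcc-Cre (~0.5 moi) was added to cells just after compound, with cells seeded 4 h earlier at 1,000 per well. Luciferase activity after 44 h culture reported infection; substrate was incubated 15 min at room temperature before reading.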
# Vaccinia mCherry: qHTS for Stage-Specific Inhibitors of Vaccinia Orthopoxvirus: mCherry Reporter Primary qHTS. hit rate 0.63% among 310,000. Vaccinia virus mCherry reporter infection, fluorescence. Potency, µM (highest dose often 36.5 µM), for the others: top-dose activity change, negative = inhibition, hits mostly inhibitors; calls by dose curve; tested in A549 cells; note: potency is the fitted concentration of half-maximal effect; nearly all actives have a fitted effect of over 35% in size
# * marks the source's active call; other numbers are inactive results; i = inactive; ? = inconclusive; · = no result shown; [ ] = another dose, or the depositor's remark. Rows were chosen to be rich in hits. Some 7.3% of all compounds tested hit in one or more screens of this group. % is set by controls: 0 for no effect and ±100 for the full control effect.
SMILES,VACV Venus inh,FMDV antiviral,HCMV inh,HCV inh,Vaccinia mCherry
CCOc1ccccc1C(=O)N/N=C/c1coc2ccc(Cl)cc2c1=O,-16%,-3%,-74*,?,i
O=C(Nc1nc(-c2ccccc2)cs1)c1ccc2c(=O)n3c(nc2c1)CCCCC3,·,16µM*,-90*,2.5µM*,·
CC1(C)CC(=O)C=C(c2ccc(COC(=O)c3ccc(Br)cc3)cc2)C1=O,·,·,7,·,·
CCN(CC)S(=O)(=O)c1ccc(S(=O)(=O)Nc2c(C)nn(C)c2C)cc1,-16%,?,-73*,?,-24%
O=C(CN1C(=O)COc2ccc(S(=O)(=O)NC3CCCC3)cc21)NCc1ccccc1Cl,-4%,2%,3,·,-1%
Cc1nn(-c2cccc([N+](=O)[O-])c2)c(N)c1-c1ccccc1,2%,20%,-61*,-13%,i
COc1ccc(NC(=O)N(C)C[C@H]2OCc3cn(nn3)CCCC(=O)N([C@H](C)CO)C[C@@H]2C)cc1,·,·,-10,·,·
COc1ccc(OC)c(NC(=O)CS(=O)(=O)Cc2ccccc2)c1,1%,-7%,-38,-6%,i
Cc1ccc(NC(=O)c2sc(-n3nc(C)c(Cc4ccc5c(c4)OCO5)c3C)nc2C)cc1C,-6%,-4%,-113*,·,-10%
Cc1c(C(=O)N(Cc2ccco2)Cc2ccccc2Cl)oc2ccc(F)cc12,-4%,-23%,-4,·,-7%
COc1cccc(C2(CC(=O)N3CCN(c4ccccc4O)CC3)CC(=O)N(C3CCCC3)C2=O)c1 (stereo unspecified),-24%,30%,·,·,-3%
COc1cc2cc(C(=O)Nc3ccc4c(c3)OCCO4)[nH]c2cc1OC,·,?,-68*,?,·
COc1ccc(NC(=S)NCCc2c(C)[nH]c3ccc(OC)cc23)cc1,-13%,11%,-69*,-22%,-22%
CC(C)Oc1ccccc1C1C=C(C(=O)O)Nc2ncnn21 (stereo unspecified),-2%,0%,7,·,0%
COc1ccccc1C(=O)Nc1ccc(NC(=O)c2cccs2)cc1,?,-25%,-25,·,?
COc1ccc(N2C(=O)/C(=C/c3cc(C)n(-c4ccc(C)cn4)c3C)C(=O)NC2=S)c(OC)c1,·,32µM*,27,10%,·
CC(=O)NC(C)c1cc(Cl)c2ccccc2c1O (stereo unspecified),·,0%,-4,·,·
COc1ccc(CCNS(=O)(=O)c2cc(-c3onc(C)c3C)ccc2OC)cc1OC,-6%,30%,-11,·,-11%
COc1ccc(C(=O)Nc2ccc3oc(-c4cccc(Cl)c4)cc(=O)c3c2O)cc1,-12%,-14%,-67*,?,i
CCN(CC)C(=O)COc1ccc(/C(C)=N/Nc2ncc(Cl)cc2Cl)cc1,·,-13%,-9,11µM*,·
Cc1nc(-n2[nH]c3c(c2=O)CCCC3)[nH]c(=O)c1Cc1ccccc1,·,?,-103*,7.1µM*,·
Cc1ccc(-n2ncc(C(=O)Nc3cc(Cl)cc(Cl)c3)c2C2CCNCC2)cc1C,·,?,-99*,13µM*,·
Cc1ccc(S(=O)(=O)N2CCC(=O)N(CCOCc3cccc(Cl)c3)CC2)cc1,-20%,-7%,-64*,7%[8.37 µM],-10%
CCc1cccc(NC(=O)c2nc(-c3ccncc3)no2)c1,-7%,8%,-23,·,2%
O=C(c1ccccc1)c1c2c(cc3sc4ccccc4[n+]13)-c1cccc3cccc-2c13,256%,40µM*,-103*,?,171%
SMILES,VACV Venus inh,FMDV antiviral,HCMV inh,HCV inh,Vaccinia mCherry
O=C1c2cccc3cccc(c23)C(=O)N1CCN1CCN(CC(O)COc2ccc3ccccc3c2)CC1 (stereo unspecified),-13%,?,-63*,11µM*,-14%
Cc1ccc(-c2nsc(SCC(=O)NCC3CCCO3)n2)cc1 (stereo unspecified),-24%,-2%,-36,10µM*,i
Nc1c(Br)cc(/C=C2\C=Cc3ccccc32)cc1Br,-14%,·,·,·,-18%
COC(=O)C12CCC(C)(c3nc4ccccc4nc31)C2(C)C (stereo unspecified),-1%,-25%,-30,10%,-12%
CNc1ccc(C=O)cc1Cl,-6%,·,·,·,-9%
COc1ccc(N2CCN(S(=O)(=O)CCNC(=O)c3ccc(C(F)(F)F)cc3)CC2)cc1,-11%,17%,-1,·,-16%
CCCn1c(=O)c2sccc2n2c(CCCC(=O)N3CCN(c4ccccc4OC)CC3)nnc12,0%,-16%,-30,·,-12%
COc1ccc([C@@H]2CNC(=O)C2)cc1OC1CCCC1,·,0%,·,·,·
CCn1c(SCC(=O)c2cc(C)ccc2C)nc2cc(S(=O)(=O)N3CCOCC3)ccc21,-14%,-27%,-63*,?,i
Cc1nn(-c2ccccc2)c2sc(C(=O)Nc3cccc(Br)c3)cc12,-20%,-22%,?,·,?
COc1ccc(Cl)cc1NC(=O)Cn1ccn(Cc2ccc(C)cc2)c(=O)c1=O,-20%,6%,-33,·,-16%
Cc1cnc(NC(=O)CN2CCN(c3ccccn3)CC2)s1,?,-3%,-97*,?,?
CCN(CC)S(=O)(=O)c1ccc2[nH]cc(C(=O)NCCC3=CCCCC3)c(=O)c2c1,?,14µM*,-83*,11µM*,·
Cc1ccc(Cn2c(SCc3ccc(C(=O)N4CCCCC4)cc3)nc3ccncc32)cc1,?,-18%,-60*,·,-21%
CCOc1ccccc1N(C)C(=O)c1cc(S(=O)(=O)NCc2ccc(C)cc2)ccc1F,-1%,-23%,-34,·,-15%
O=C(NC1CCCc2c1cnn2-c1cc(F)cc(F)c1)c1ccncc1 (stereo unspecified),·,0%,-22,?,·
Cc1c([N+](=O)[O-])cnc(Sc2ccccc2)c1[N+](=O)[O-],·,22µM*,-99*,?,·
CCN1C/C(=C\c2cccc([N+](=O)[O-])c2)C(=O)/C(=C/c2cccc([N+](=O)[O-])c2)C1,-7%,1.1µM*,-100*,2.5µM*,i
COc1ccccc1CNC(=O)c1ccc2c(c1)CCN2S(=O)(=O)c1ccc(Cl)cc1,-9%,-15%,-4,·,-14%
Cc1ccc(-n2nc3c(=O)n(C(C)C(=O)NCc4ccc(Cl)cc4)nc(C)c3c2C)cc1 (stereo unspecified),·,?,-68*,22µM*,·
CC1(C)Cc2ccccc2C2=C(C(=O)N3CCCCCC3)C(=O)C(=O)N21,·,1%,-9,16%,·
O=C(Nc1ccc(CN2CCOCC2)cc1)c1ccc(-c2cccc([N+](=O)[O-])c2)o1,·,?,?,32µM*,·
CCOC(=O)c1nc(Nc2ccc(Nc3ccccc3)cc2)c2ccccc2n1,·,?,?,11µM*,·
CCN(CC)CCCN(C(=O)c1ccc(Br)cc1)c1nc(-c2ccc(OC)cc2)cs1,-17%,-8%,-36,?,?
CCOC(=O)c1cnc2c(C)cc(C)cc2c1NCCCN1CCOCC1,·,-16%,-62*,-30%,·
Cc1ccc(SCCC(=O)NCCSCc2ccco2)cc1,-16%,-5%,-100*,9%,-11%
Oc1cc(O)cc(/C=C/c2ccc(O)c(O)c2)c1,-16%,?,117,0.56µM*,-25%
